Assay [1] in a line: A CellTox Green Cytotoxicity Assay to monitor cytotoxicity in HEK293 cells - 40 hour (AID 1224871). Also: nearly all actives have a fitted effect of over 45% in size. Also: potency is read from the fitted curve at half-maximal effect. In a few lines: (§1)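 Dead-cell fluorescence measured kinetically: asymmetric cyanine dye, HEK293, 600 cells/well, 5 h settle, 23 nL cpd/DMSO, 37 C, reads 0–40 h every 8 h.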
Assay [2] is described as follows: qHTS RealTime-Glo MT Cell Viability Assay in HEK293 cells - 16 hour (AID 1224872). Also: nearly all actives have a fitted effect of over 50% in size. Also: potency is read from the fitted curve at half-maximal effect. In a few lines: (§2)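 HEK293 cells were seeded at 600 cells/well together with NanoLuc luciferase and cell-permeant prosubstrate, preincubated 5 h at 37 C/5% CO2, then given compound in DMSO by pintool. Luminescence from viable-cell prosubstrate reduction was read repeatedly over 40 h.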
(Quantitative high-throughput screening tests each substance at several concentrations.)

A short description of assay [3]: qHTS RealTime-Glo MT Cell Viability Assay in HepG2 cells - 8 hour (AID 1224873). Also: nearly all actives have a fitted effect of over 55% in size. A digest of the protocol: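 Real-time viability: cells seeded at 600 per well together with NanoLuc and cell-permeant prosubstrate, compounds added after 5 h incubation. Luminescence tracked at 0, 8, 16, 24, 32 and 40 h of exposure.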
Assay [4] in a line: qHTS RealTime-Glo MT Cell Viability Assay in HEK293 cells - 40 hour (AID 1224874). Also: nearly all actives have a fitted effect of over 50% in size. Also: potency is read from the fitted curve at half-maximal effect. To be noted: RealTime-Glo luminescence; max response: stronger effect = lower value. A digest of the protocol: (§3)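 600 HEK293 cells per well, dispensed already mixed with RealTime-Glo MT reagents. Compound dosing came 5 h later. The same wells were read for luminescence at 0, 8, 16, 24, 32 and 40 h of exposure at 37 C.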

A short description of assay [5]: A CellTox Green Cytotoxicity Assay to monitor cytotoxicity in HEK293 cells - 24 hour (AID 1224875). Also: series mostly up to about 77 µM; nearly all actives have a fitted effect of over 45% in size. In a few lines:
as §1

Assay [6] can be described thus: A CellTox Green Cytotoxicity Assay to monitor cytotoxicity in HepG2 cells - 16 hour (AID 1224876). Also: nearly all actives have a fitted effect of over 45% in size. In a few lines:
(§4)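 First, HepG2 cells (600/well) mixed with reagent were plated; second, after 5 h at 37 C they received compounds via pintool; third, fluorescence was measured at 0 h through 40 h at 8 h intervals.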

A short description of assay [7]: qHTS RealTime-Glo MT Cell Viability Assay in HepG2 cells - 32 hour (AID 1224877). Also: nearly all actives have a fitted effect of over 55% in size. In a few lines:
(§5)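 HepG2 cells were seeded at 600 cells/well together with NanoLuc luciferase and a cell-permeant prosubstrate, preincubated 5 h at 37 C/5% CO2, then pin-dosed with compounds in DMSO. Nonlytic luminescence from viable cells was read at each time point.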

Assay [8] in a line: A CellTox Green Cytotoxicity Assay to monitor cytotoxicity in HepG2 cells - 24 hour (AID 1224878). Also: nearly all actives have a fitted effect of over 45% in size. A digest of the protocol: as §4
The nature of assay [9]: A CellTox Green Cytotoxicity Assay to monitor cytotoxicity in HepG2 cells - 40 hour (AID 1224879). Also: nearly all actives have a fitted effect of over 40% in size. In a few lines: as §4
Assay [10] in a line: qHTS RealTime-Glo MT Cell Viability Assay in HEK293 cells - 0 hour (AID 1224880). In a few lines:
as §3

Assay [11] can be described thus: A CellTox Green Cytotoxicity Assay to monitor cytotoxicity in HEK293 cells - 32 hour (AID 1224881). Also: nearly all actives have a fitted effect of over 40% in size. Also: potency is read from the fitted curve at half-maximal effect. In a few lines: as §1
Assay [12] can be described thus: A CellTox Green Cytotoxicity Assay to monitor cytotoxicity in HepG2 cells - 0 hour (AID 1224882). Also: nearly all actives have a fitted effect of over 35% in size. A digest of the protocol: as §4
Assay [13] can be described thus: A CellTox Green Cytotoxicity Assay to monitor cytotoxicity in HepG2 cells - 32 hour (AID 1224883). Also: nearly all actives have a fitted effect of over 50% in size. A digest of the protocol: as §4
Assay [14] is described as follows: A CellTox Green Cytotoxicity Assay to monitor cytotoxicity in HEK293 cells - 8 hour (AID 1224884). Also: nearly all actives have a fitted effect of over 35% in size. In a few lines:
as §1

Assay [15] is described as follows: qHTS RealTime-Glo MT Cell Viability Assay in HepG2 cells - 16 hour (AID 1224885). Also: nearly all actives have a fitted effect of over 50% in size. In a few lines: as §5
A short description of assay [16]: qHTS RealTime-Glo MT Cell Viability Assay in HEK293 cells - 24 hour (AID 1224886). Also: nearly all actives have a fitted effect of over 50% in size. Also: potency is read from the fitted curve at half-maximal effect. A digest of the protocol: as §2
Assay [17] can be described thus: qHTS RealTime-Glo MT Cell Viability Assay in HEK293 cells - 8 hour (AID 1224887). Also: nearly all actives have a fitted effect of over 50% in size. Also: potency is read from the fitted curve at half-maximal effect. In a few lines: as §3
The nature of assay [18]: A CellTox Green Cytotoxicity Assay to monitor cytotoxicity in HEK293 cells - 16 hour (AID 1224888). Also: nearly all actives have a fitted effect of over 35% in size. In a few lines:
as §1

The nature of assay [19]: qHTS RealTime-Glo MT Cell Viability Assay in HepG2 cells - 0 hour (AID 1224889). Also: nearly all actives have a fitted effect of over 50% in size. A digest of the protocol: as §5
Assay [20] is described as follows: A CellTox Green Cytotoxicity Assay to monitor cytotoxicity in HepG2 cells - 8 hour (AID 1224890). Also: nearly all actives have a fitted effect of over 45% in size. In a few lines: as §4

Where “and” joins values, the source holds several entries; their conditions need not be identical. Identical values can stand only once. Results filed as inconclusive are left out. Where a structure was tested more than once in an assay, its records may differ in their call. Calls of active or inactive are those of the source. Calls follow the shape of the dose curve; as a rule, active = well fitted curve in the direction sought with a large enough effect in the repeat runs; inconclusive = weak or mixed curves; inactive = no such curve, though single readings can be large; an effect the other way counts as inactive or inconclusive.
% is scaled to controls: 0 for no effect and ±100 for the full control effect.

As for `O=C(OCc1ccccc1)c1ccccc1`, the Potency in [1] was 43.8 µM (active) and inactive; in [11], 43.8 µM (active) and inactive. Besides, the Potency result in assay [2], in assay [5], in assay [6], in assay [8], in [9] and in assay [10] was “inactive” in each case. Also, the Potency result in assay [12], in assay [13], in assay [14], in [15], in [16] and in [17] was “inactive” each time. Moreover, the Potency result in assay [18], in [19] and in [20] was “inactive” throughout. Besides, the call in assay [3] and in [7] was inactive. Moreover, the max response in assay [4] is -12% (inactive) and 0.176% (inactive) and 2.06% (inactive).

For the molecule `CCCCCCCCCCCCCC(=O)OC(C)C`, the Potency result in assay [1], in assay [5], in [6], in assay [8], in assay [9] and in assay [10] was “inactive” throughout. Moreover, the Potency entry in assay [11], in [12], in [13], in assay [14], in assay [15] and in assay [18] was “inactive” in each case. The Potency result in [19] and in assay [20] was “inactive” each time. Also, the Potency result is “inactive and 4.36 µM (active)” in assay [2]; 2.75 µM (active) in [4]; “inactive and 3.47 µM (active)” in assay [16]; “inactive and 9.77 µM (active)” in [17]. Moreover, the molecule was classed as inactive in [3] and in assay [7]. For the same molecule, the max response in assay [4] is 1.2% (inactive) and -0.28% (inactive).

As for `CC1(C)O[C@@H]2[C@@H](CO[C@@]3(COS(N)(=O)=O)OC(C)(C)O[C@@H]23)O1`, the Potency result in assay [1], in assay [2], in [5], in [6], in assay [8] and in assay [9] was “inactive” each time. Also, the Potency entry in assay [10], in assay [11], in assay [12], in [13], in [14] and in [15] was “inactive” throughout. In addition, the Potency result in assay [16], in [17], in [18], in [19] and in [20] was “inactive” in each case. Besides, the molecule was called inactive in assay [3] and in assay [7]. Moreover, in assay [4], the max response is -1.97% (inactive).

With `CN(C)Cc1cc(CN(C)C)c(O)c(CN(C)C)c1`, the Potency entry in [1], in assay [2], in assay [5], in assay [6], in assay [8] and in assay [9] was “inactive” in each case. Also, the Potency result in assay [10], in assay [11], in assay [12], in [13], in assay [14] and in assay [15] was “inactive” throughout. Also, the Potency entry in assay [16], in [17], in [18], in assay [19] and in assay [20] was “inactive” in each case. Also, the outcome in assay [3] and in assay [7] was inactive. Besides, the max response in assay [4] was -0.259% (inactive) and 3.23% (inactive).

Take `C=CCOC(=O)CC(C)C`: the Potency result in assay [1], in [2], in assay [5], in [6], in assay [8] and in assay [9] was “inactive” each time. In addition, the Potency result in [10], in assay [11], in [12], in [13], in assay [14] and in assay [15] was “inactive” each time. The Potency result in [16], in assay [17], in assay [18], in assay [19] and in [20] was “inactive” in each case. Further, the call in [3] and in assay [7] was inactive. For the same molecule, in assay [4], the max response is 4.01% (inactive) and 4.38% (inactive).

`Cc1cccc2ccccc12`: the Potency result in assay [1], in assay [2], in assay [5], in assay [6], in assay [8] and in assay [9] was “inactive” throughout. Besides, the Potency result in [10], in assay [11], in [12], in [13], in assay [14] and in assay [15] was “inactive” throughout. The Potency entry in assay [16], in assay [17], in assay [18], in assay [19] and in assay [20] was “inactive” throughout. For the same molecule, the result in assay [3] and in [7] was inactive. Moreover, the max response in [4] is 3.52% (inactive) and 3.07% (inactive).

In the case of `CC(C)(C)CC(C)(C)c1ccc(O)c(-n2nc3ccccc3n2)c1`, the Potency result in [1], in assay [5], in [6], in assay [8], in [9] and in assay [10] was “inactive” in each case. Also, the Potency result in assay [12], in assay [13], in [14], in assay [15], in assay [18] and in assay [19] was “inactive” throughout. The Potency entry in assay [20] was “inactive”. Moreover, the Potency in assay [2] was 44.3 µM (active) and inactive; in [4], 49.7 µM (active); in [16] it was 49.7 µM (active) and inactive. Further, the call in [3] and in assay [7] was inactive. Also, the max response in assay [4] was -13.8% (inactive) and -3.1% (inactive).

`O=C1CCCCCN1`: the Potency result in assay [1], in assay [2], in assay [5], in assay [6], in assay [8] and in [9] was “inactive” throughout. The Potency entry in assay [10], in [11], in assay [12], in [13], in [14] and in assay [15] was “inactive” throughout. The Potency result in assay [16], in assay [17], in assay [18], in [19] and in assay [20] was “inactive” throughout. The outcome in assay [3] and in assay [7] was inactive. For the same molecule, the max response in assay [4] is -1.34% (inactive) and -3.41% (inactive).

For the molecule `OC[C@@H](O)[C@@H](O)[C@H](O)[C@H](O)CO`, the Potency entry in [1], in [2], in assay [5], in assay [6], in assay [8] and in assay [9] was “inactive” throughout. The Potency result in [10], in assay [11], in assay [12], in assay [13], in [14] and in assay [15] was “inactive” each time. Besides, the Potency entry in assay [16], in assay [17], in assay [18], in assay [19] and in [20] was “inactive” throughout. The molecule was classed as inactive in assay [3] and in assay [7]. Further, the max response in assay [4] was 5.62% (inactive) and 0.187% (inactive) and 10.1% (inactive).

Consider `NC(=O)N1c2ccccc2C=Cc2ccccc21`, for which the Potency result in assay [1], in assay [2], in [5], in assay [6], in assay [8] and in assay [9] was “inactive” in each case. In addition, the Potency result in assay [10], in [12], in [13], in [14], in [15] and in assay [16] was “inactive” throughout. In addition, the Potency result in assay [17], in assay [18], in assay [19] and in [20] was “inactive” each time. Besides, the molecule was called inactive in [3] and in assay [7]. Further, the Potency in assay [4] was 34.5 µM (active). Besides, the max response in assay [4] is -19.3% (inactive) and 0.148% (inactive).

(Values after PubChem BioAssay (Tox21).)
